In general, inhibition refers to the relative decrease from the control value, in per cent.

Unmarked numbers belong to inactive results. How the calls were made is not given here.

In this test the target is Lethal factor (Bacillus anthracis) (UniProt P15917). The experiment in a line: Lethal factor protease inhibitors, Bacillus anthracis, multiplex microsphere cleavage assay, validation set (AID 588461). The conditions noted are these: flow cytometry, at 10 µM, active compounds read high. For orientation: A flow cytometer gives signals particle by particle.
Take `CCOc1ccc2[nH]c3c(=O)n(CCc4ccc(OC)cc4)cnc3c2c1`: the inhibition is 0.2%.
With `CCCNCC(O)COc1ccccc1C(=O)CCc1ccccc1` (stereo not given) the figure was -1.2%.
The result for `CC[n+]1c(C)sc2cc(C)ccc21` reads -1.6%; that for `CN1/C(=C\C=Nc2ccccc2)C(C)(C)c2ccccc21`, -0.6%; that for `CC(=O)N1CC2(C)CN(C(C)=O)CC(C)(C1)C2`, 7.3%.
With `c1ccc2c(CC3=NCCN3)cccc2c1` the figure was -9.2%.
On to `Clc1ccc2c(c1)[C@H]1OCC[C@H]1[C@@H](c1ccco1)N2`, for which the inhibition was -4.1%.
The result for `CCOC(=O)c1ccc(N2C(=O)C(CC(N)=O)N(CCc3ccc(OC)c(OC)c3)C2=S)cc1` (stereo not given) reads -0.3%; that for `COc1cc(=O)n(C)c2ccccc12`, -7.3%; that for `CCSc1nc(O)c(C2OC(=O)c3c2ccc(OC)c3OC)c(=O)n1CC` (stereo not given), -2.4%.
The result for `CCN(CCCc1ccccc1)CCCc1ccccc1` reads -2.4%.
For `NS(=O)(=O)c1cc2c(cc1Cl)NCNS2(=O)=O`, the inhibition is -4.7%.
The result for `COc1ccc(-c2c(C)c3ccc(OCC(C)=O)cc3oc2=O)cc1` reads 1.2%; that for `C=C(C)[C@@H]1CC=C(CN2CCC(N3CCC(C(=O)N4CCCC4)CC3)CC2)CC1`, -0.3%.
Consider `O=C(Cc1ccccc1[N+](=O)[O-])NCc1ccncc1`, for which the inhibition is -5.4%.
For the compound `CN(C)CCC(c1ccc(Br)cc1)c1ccccn1` (stereo not given), the inhibition was -8.1%.
The result for `COC(=O)c1cc(C(=O)NCCC(C)C)cc([N+](=O)[O-])c1` reads 2.1%.
With `CCCCCCCC(=O)OCC(O)CO` (stereo not given) the figure was -2%; with `Cc1ccc(S(=O)(=O)NC(C(=O)Oc2cc3oc(=O)cc(C)c3cc2Cl)C(C)C)cc1` (stereo not given), -3.2%.
The result for `C=CCOC(=O)C1=C(C)NC(=O)NC1/C=C/c1ccccc1OC` (stereo not given) reads -0.8%; that for `OCCN(CCO)c1ccc2ccccc2c1`, -6.6%; that for `CC(C)CCn1c(N2CCc3ccccc3C2)nc2c1c(=O)[nH]c(=O)n2C`, 4%.
As to `CNCCCN1c2ccccc2CCc2ccccc21`, the inhibition was 3.8%.
On to `COc1ccc2[nH]c(=O)c(CN(C(=O)c3ccco3)C(C)C)cc2c1`, for which the inhibition was 2.1%.
The result for `O=C1C2C3C=CC(C4CC34)C2C(=O)N1/N=C/c1ccc(-c2ccc([N+](=O)[O-])cc2)o1` (stereo not given) reads -1.8%; that for `Cc1ccc2c(CN3CCN(Cc4ccc5c(c4)OCO5)CC3)cc(=O)oc2c1C`, -5.7%.
With `CC(=O)c1c(C)c(C)c2n1CCn1c(C)ccc1-2` the figure was 0.9%.
The result for `CC(C)Cc1cc(C(=O)N2CCC(N3CCC(C(=O)N4CCCC4)CC3)CC2)n[nH]1` reads -0.4%; that for `O=c1cnn([C@@H]2O[C@H](CO)[C@@H](O)[C@H]2O)c(=O)[nH]1`, 5.4%.
Take `COc1ccc(C2c3c(n[nH]c3C)CC(C)(O)C2C(C)=O)cc1OC` (stereo not given): the inhibition is -2.7%.
With `COc1ccc(CN(CCN(C)C)c2ccccn2)cc1` the figure was -14.9%; with `Cn1c(=O)c(C(=O)NCCO)c(O)c2ccccc21`, -2.2%.
The result for `CCCn1c(=O)c2[nH]c(C3CCCC3)nc2n(CCC)c1=O` reads -1.9%; that for `CCc1cc2c(=O)c(-c3ccc(F)cc3)c(C)oc2cc1OCC(=O)O`, -1.1%.
The result for `COc1ccc(CCN(C)Cc2nc(Cc3ccc(OC)c(OC)c3)no2)cc1OC` reads 6.9%; that for `Cc1ccc2occ(C(=O)c3ccco3)c(=O)c2c1`, 2.6%.
Take `CCCCCC(=O)O[C@]1(C(C)=O)CC[C@H]2[C@@H]3CCC4=CC(=O)CC[C@]4(C)[C@H]3CC[C@@]21C`: the inhibition is -1.6%.
The result for `CC12COC3(C(=O)Nc4ccc(F)cc4)CC1CCC32C` (stereo not given) reads -1.8%.
Turning to `CC(C)OC(=O)CC1C(=O)NCCN1C(=S)NC(=O)c1ccccc1Cl` (stereo not given), the inhibition was -0.2%.
The result for `COc1ccc(-c2[nH]ncc2C=O)cc1OC` reads -2.5%.
